These results are taken from PubChem BioAssay (NCI).

About 83,000 compounds went through this panel and 20% of them were active in at least one assay; those are over-represented in the sample as a whole.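 Compound tested at a single concentration for 48 hours in 96-well plates; a percent growth value below 10 was scored as active.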 Unmarked numbers belong to inactive results. Activity calls are given as the source filed them.

What all share (experiment): NCI-60 one-dose screen, 48 h (100 = growth as untreated, 0 = no growth, -100 = all killed)
Common to all, as to conditions: 10 µM

Experiment [1] concerns HCT-15 colon.
In experiment [2] the test system is HT29 colon.
For experiment [3], the system named is SNB-75 CNS.
For experiment [4], the system named is SNB-19 CNS.
In experiment [5] the test system is U251 CNS.
The subject of experiment [6] is PC-3 prostate.
The test system of experiment [7] is SK-MEL-5 melanoma.
For experiment [8], the system named is UACC-62 melanoma.
For experiment [9], the system named is LOX IMVI melanoma.
The subject of experiment [10] is SK-MEL-28 melanoma.
Experiment [11] deals with SK-MEL-2 melanoma.
The test system of experiment [12] is SN12C renal.
Experiment [13] relates to UO-31 renal.
In experiment [14] the test system is TK-10 renal.
Experiment [15] concerns ACHN renal.
Experiment [16] has as its system CAKI-1 renal.
For experiment [17], the system named is A498 renal.
For experiment [18], the system named is CCRF-CEM leukemia.
Experiment [19] deals with MOLT-4 leukemia.

Regarding `O=C(Nc1ccc(Oc2ccc(Nc3nc4ccccc4s3)cc2)cc1)Nc1ccc(Cl)c(Cl)c1`, the growth was 20.7% in experiment [1]; 31.7% in experiment [2]; 44.1% in [3]; 27.1% in experiment [4]; 29.5% in experiment [5]; 23.4% in experiment [6]. The growth was 34.3% in [7]; 21.1% in experiment [8]; 26.2% in experiment [9]; 45.9% in [10]; 50.7% in experiment [11]; 24.9% in experiment [12]. Besides, the growth in experiment [13] was 25.8%; in experiment [14], 54.1%; in experiment [15] it was 20.3%; in experiment [16], 37.6%; in experiment [17] it was 33.4%; in [18], 24.5%. In experiment [19], the growth was 9.65% (active).

As for `CCCCCCCCCCCC(=O)NCCCN(C)C`, the growth in experiment [1] is 93.8%; in [2], 65.5%; in experiment [3], 75.2%; in [4], 102%; in experiment [5] it was 75%; in experiment [6], 75.5%. Also, the growth in experiment [7] was 105%; in experiment [8], 101%; in experiment [9] it was 69%; in [10] it was 91.9%; in experiment [11], 92.2%; in experiment [12], 86.6%. Besides, the growth in experiment [13] is 85%; in experiment [14], 96%; in experiment [15], 99.9%; in [16], 83.4%; in experiment [17], 72.2%; in experiment [18], 65%.

Regarding `O=C(Cn1ccc(=O)[nH]c1=O)c1ccc([N+](=O)[O-])o1`, the growth in experiment [1] was 94.7%; in experiment [2], 101%; in [3], 103%; in [4], 120%; in [5], 95.2%; in experiment [6], 85.8%. The growth was 90.7% in experiment [7]; 87% in [8]; 80% in experiment [9]; 95.3% in [10]; 101% in [11]; 108% in experiment [12]. Moreover, the growth was 109% in experiment [13]; 63.3% in experiment [14]; 110% in experiment [15]; 105% in experiment [16]; 115% in experiment [17]; 83% in experiment [18]. The growth in experiment [19] is 106%.

In the case of `COc1cc(-c2nc3ccc(C)cc3[nH]2)ccc1OCC(=O)N=Nc1c(O)[nH]c2ccccc12`, the growth in experiment [1] is 52.7%; in experiment [2] it was -77.1% (active); in experiment [3], -34.8% (active); in [4] it was -75.2% (active); in experiment [5] it was -96.3% (active); in experiment [6], -63.8% (active). For the same compound, the growth in experiment [7] is 29.1%; in experiment [8], -83.1% (active); in [9], -97.7% (active); in experiment [10] it was -77.5% (active); in [11] it was -52.9% (active); in experiment [12], -61.8% (active). In addition, the growth in [13] is 95.9%; in experiment [14] it was 10.3%; in [15], 14%; in experiment [16], -46.3% (active); in experiment [17], 75.5%; in experiment [18], -50% (active). Moreover, the growth in experiment [19] is -65% (active).

As to `Nc1c(C(=O)NC2CCCCC2)sc2nc3c(cc12)C(=O)CCC3`, the growth in experiment [1] was 85.8%; in [2], 110%; in experiment [3] it was 95%; in experiment [4] it was 97.2%; in [5] it was 93.6%; in experiment [6], 92.4%. Besides, the growth is 95% in experiment [7]; 91% in experiment [8]; 103% in [9]; 94.8% in [10]; 97.2% in experiment [11]; 93.3% in experiment [12]. The growth in experiment [13] was 94.6%; in experiment [14], 140%; in experiment [15], 107%; in experiment [16], 90.3%; in [17], 88.6%; in experiment [18], 98.8%.

Take `CC(C)C(C)C(N)C(=O)O` (configuration not stated): the growth in experiment [1] was 97.6%; in [2] it was 107%; in experiment [3] it was 95.2%; in experiment [4], 115%; in experiment [5], 103%; in [6], 98.2%. Also, the growth in experiment [7] was 102%; in [8], 113%; in experiment [9] it was 96%; in experiment [10], 108%; in [11] it was 101%; in experiment [12] it was 106%. Besides, the growth in experiment [13] was 85.6%; in [14], 95.4%; in experiment [15] it was 99%; in experiment [16] it was 99%; in experiment [17], 109%; in experiment [18], 95.1%. In addition, in experiment [19], the growth is 93%.

For `CCOC(=O)c1cc(-c2ccccc2)nc(N)n1`, the growth in experiment [1] is 94.9%; in experiment [2] it was 119%; in experiment [3], 84.7%; in [4], 92%; in [5], 98.3%; in experiment [6] it was 96.6%. The growth in experiment [7] was 100%; in experiment [8] it was 99.9%; in experiment [9] it was 101%; in experiment [10], 111%; in experiment [11], 110%; in experiment [12], 94.6%. Further, the growth in [13] was 79.1%; in experiment [14], 127%; in experiment [15] it was 92.7%; in experiment [16], 94%; in [17], 86.5%; in experiment [18], 98.7%. Moreover, the growth in experiment [19] was 108%.

Turning to `O=S(=O)(O)C1(O)CCCCC1`, the growth was 87.3% in experiment [1]; 59% in experiment [2]; 82.3% in experiment [3]; 87.8% in experiment [4]; 99.3% in experiment [5]; 77.6% in experiment [6]. Besides, the growth was 92.9% in experiment [7]; 96.8% in [8]; 97.7% in [9]; 102% in experiment [10]; 90.1% in [11]; 99.3% in experiment [12]. Also, the growth in experiment [13] was 58.9%; in experiment [14], 169%; in experiment [15], 72.9%; in experiment [16] it was 76%; in experiment [17], 112%; in experiment [18], 92.8%. Moreover, the growth in experiment [19] was 87.9%.

Regarding `Cc1cc(Nc2cccc(F)c2)nc(NCc2ccccc2)n1`, the growth is 15.6% in [1]; 22.8% in experiment [2]; 50.5% in experiment [3]; 29.4% in experiment [4]; 11.7% in experiment [5]; 1.49% (active) in [6]. Besides, the growth was 33.9% in experiment [7]; 16.7% in [8]; 18.2% in [9]; 43.9% in [10]; 19.8% in experiment [11]; 16.7% in [12]. In addition, the growth in [13] is 20.7%; in [14], 35.7%; in [15] it was 17.1%; in experiment [16] it was 24.1%; in experiment [17], 24.4%; in [18], 12.8%. The growth in experiment [19] was 22.5%.

For the compound `Cc1ccc([P+](Cc2ccccc2)(c2ccccc2)c2ccccc2)cc1`, the growth in experiment [1] is 87.4%; in experiment [2], 3.42% (active); in experiment [3], 6.53% (active); in [4] it was 24.7%; in [5], 10.1%; in [6], 2.37% (active). The growth in experiment [7] is -43% (active); in [8], 1.54% (active); in experiment [9] it was 16.8%; in [10] it was 24.4%; in experiment [11], -29.1% (active); in experiment [12], 19.3%. For the same compound, the growth in experiment [13] was 68.7%; in [14], 12.3%; in experiment [15], 60.6%; in experiment [16], 76.7%; in experiment [17] it was 23%; in experiment [18], 13.6%. The growth in [19] is 6.83% (active).

Consider `COc1ccc(C(=O)/C=C/c2cc(-c3ccc(OC)c(OC)c3)n[nH]2)cc1OC`, for which the growth in [1] was -68.1% (active); in [2], -61.1% (active); in experiment [3], -0.863% (active); in experiment [4], 2.04% (active); in experiment [5], -94.5% (active); in experiment [6], -36.2% (active). Moreover, the growth in [7] is 4.15% (active); in experiment [8] it was 16.3%; in experiment [9], -86.8% (active); in experiment [10], -65.5% (active); in [11] it was 42.7%; in experiment [12], -31.7% (active). Also, the growth in experiment [13] was -95% (active); in experiment [14] it was -20.7% (active); in experiment [15], -70.9% (active); in [16], -24.4% (active); in experiment [17] it was -40.7% (active); in experiment [18], 3.32% (active). Besides, the growth in experiment [19] was 1.44% (active).
